Bioassay records: PubChem, National Center for Advancing Translational Sciences (NCATS)
The list is not random: actives were taken first. Their share in the collection is about 7.8%.
HCMV inh: human cytomegalovirus inhibition | 4.5% of 410,000 active | activity change, negative = inhibition, % at 57.5 µM | HFF cells, HCMV-luciferase reporter, 72 h; hits give low values | AID 1259415; in the data active = activity change below about -60%; inconclusive = no clear call, values can overlap the other calls; inactive = above about -39%
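Inhibition of viral replication was scored as loss of reporter luminescence in HFFs infected with HCMV-luciferase (MOI 1 PFU/cell) for 72 h; compounds tested at 2 doses, normalized to buffer and Salinomycin controls.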
HCV inh: inhibitors of hepatitis C virus infection | Huh7.5.1 HCVcc-Cre infection, luciferase reporter, 44 h | Potency, µM (top dose mostly 41.8 µM), usual class: inhibitors | AID 651820 | 3.4% of 340,000 active; active = well fitted inhibition curve with a large enough effect; inconclusive = small, poorly fitted or top-dose-only effect, or another doubt; inactive = no such curve, though single readings can be large or run the other way
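After 44 h co-culture of compound, cells and HCVcc-Cre (~0.5 moi), substrate is added for 15 min at room temperature and luciferase measured over 15 sec. Cells were seeded at 1,000/well and pre-cultured 4 h.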
MARV entry inh: inhibitors of Marburg virus binding or cell entry; 1.8% of 300,000 active; Potency, µM (top dose mostly 37.8 µM), usual class: inhibitors; Marburg virus pseudotyped entry inhibition, cell reporter; calls by dose curve; tested in HEK293 cells
VACV Venus inh: inhibitors of vaccinia virus (Venus reporter); Vaccinia virus Venus reporter expression, fluorescence; Potency, µM (top dose mostly 36.5 µM), actives largely listed as inhibitors; 0.46% of 330,000 active; calls by dose curve; tested in A549 cells; also: nearly all actives have a fitted effect of over 30% in size
LASV entry inh: blocks Lassa virus binding to or entry into cells; 1.2% of 300,000 active; AID 540256; Potency, µM (doses to about 37.9 µM), actives largely listed as inhibitors; Lassa virus pseudotype entry inhibition, cell reporter; calls by dose curve; tested in HEK293 cells; also: nearly all actives have a fitted effect of over 50% in size
VACV mCherry inh: vaccinia inhibition (mCherry reporter) | Vaccinia virus mCherry reporter infection, fluorescence | Potency, µM (series often up to 36.5 µM), usual class: inhibitors | 0.63% of 310,000 active | AID 720579; calls by dose curve; tested in A549 cells; also: nearly all actives have a fitted effect of over 35% in size
Of the large screens only hits and unclear results are named; the others gave an inactive call.

O=C(N/N=C/c1cc(Br)c(Br)o1)c1ccc2c(c1)OCCO2	HCV inh inconclusive, MARV entry inh inconclusive
CC1=C(C(=O)OC2CCCCC2)C(c2ccccc2)NC(=O)N1 (centres undefined)	HCV inh 10µM, MARV entry inh inconclusive, LASV entry inh inconclusive
Cc1ccsc1-c1ccnc(-n2cccc2)n1	none
CCCSc1nnc2n(-c3cccc(C)c3)c(=O)c3c4c(sc3n12)CCCC4	none (no result: HCV inh)
Cc1ccc(NC(=O)Cn2c(=O)oc3cc(S(=O)(=O)N4CCC(C)CC4)ccc32)cc1Cl	HCMV inh inconclusive, VACV Venus inh inconclusive, VACV mCherry inh inconclusive (no result: HCV inh)
CC1(C)CC(C(CCN(Cc2ccccc2)C(=O)c2ccco2)c2ccc(F)cc2)CCO1 (centres undefined)	HCV inh inconclusive, MARV entry inh inconclusive, VACV Venus inh inconclusive, LASV entry inh inconclusive, VACV mCherry inh inconclusive
CCCc1ccc(S(=O)(=O)NCCc2ccncc2)cc1	HCV inh inconclusive, LASV entry inh inconclusive
COc1ccc([C@H]2C[C@H](n3cc(-c4ccc(F)cc4)nn3)[C@@H](O)CN2Cc2cccs2)cc1	MARV entry inh inconclusive (no result: HCV inh, LASV entry inh)
CC(=O)Oc1ccc(C(=O)Nc2cccc(C(=O)NC(C)(C)C)c2)cc1	HCV inh 13µM
Cc1ccc(-n2c(C)cc(C(=O)COC(=O)c3c(C)noc3C)c2C)cc1	HCV inh 0.32µM, MARV entry inh inconclusive, LASV entry inh inconclusive (no result: VACV Venus inh, VACV mCherry inh)
COc1ccc(CC(=O)NCc2cccc(CNC(=O)Cc3ccc(OC)c(OC)c3)c2)cc1OC	none (no result: MARV entry inh, VACV Venus inh, LASV entry inh, VACV mCherry inh)
CC(C)(C)c1ccc(C(=O)Nc2ccc3nc(SCC(=O)N4CCCC4)sc3c2)cc1	HCMV inh -97, MARV entry inh inconclusive, VACV Venus inh inconclusive, LASV entry inh inconclusive, VACV mCherry inh inconclusive (no result: HCV inh)
CCN(CC)C(=O)CSc1nc2c(sc(=S)n2-c2ccccc2)c(=O)n1-c1ccccc1OC	HCMV inh inconclusive, HCV inh inconclusive, MARV entry inh inconclusive, LASV entry inh inconclusive
CN1CCN(S(=O)(=O)c2ccc(NC(=O)c3cccc(S(=O)(=O)N4CCCC4)c3)cc2)CC1	HCV inh inconclusive, VACV Venus inh inconclusive
COc1cc(C(O)CO)ccc1OS(=O)(=O)O (centres undefined)	HCMV inh -73.4, MARV entry inh inconclusive
CC(C)NC(=O)CC(=O)Nc1ccc2nc3n(c(=O)c2c1)CCCCC3	MARV entry inh inconclusive (no result: HCV inh)
COc1ccc(CN(C(=O)c2snc(C(N)=O)c2N)C(C)C(=O)NCc2ccc(F)cc2)cc1 (centres undefined)	HCV inh inconclusive (no result: LASV entry inh)
C/C(=N/NC(=O)NC12CC3CC(CC(C3)C1)C2)c1ccccc1	HCMV inh -62, HCV inh inconclusive (no result: MARV entry inh, VACV Venus inh, LASV entry inh, VACV mCherry inh)
CCN(CC)CCCN(C(=O)c1ccc(OC)cc1)c1nc(-c2ccc(OC)cc2)cs1	HCMV inh -62.6, HCV inh inconclusive, MARV entry inh inconclusive, LASV entry inh inconclusive
O=C(CN1C(=O)COc2ccccc21)NCCN1CCC(Cc2ccccc2)CC1	HCV inh 22.4µM
CCOC(=O)c1c(C)oc2ncnc(NCCCN3CCN(c4cc(C)ccc4C)CC3)c12	none (no result: HCV inh, MARV entry inh)
O=C(CSCc1cnn(-c2ccccc2)c1-n1cccc1)NCc1ccccc1F	HCMV inh -76 (no result: HCV inh)
O=c1[nH]c2ccc(Cl)cc2c(-c2ccccc2)c1N1CCN(CCO)CC1	HCV inh inconclusive, MARV entry inh 10µM, LASV entry inh inconclusive (no result: VACV Venus inh, VACV mCherry inh)
O=C(COc1ccccc1)NCC(=O)N/N=C/c1cc(Br)ccc1OCc1ccccc1	HCV inh inconclusive, MARV entry inh 8.9µM, LASV entry inh inconclusive
CC(=O)c1cccc(NC(=O)CCn2nc(C)c(S(=O)(=O)N3CCCCC3)c2C)c1	none (no result: HCV inh, MARV entry inh)
O=C(N/N=C/c1cccnc1)c1ccccc1OCc1cccc(Br)c1	HCMV inh inconclusive, HCV inh inconclusive, MARV entry inh inconclusive
Cc1c(C(=O)NCCC2CCCN2C)cnn1-c1nccc(-c2ccccc2F)n1 (centres undefined)	none (no result: HCMV inh, HCV inh, MARV entry inh, LASV entry inh)
CC(=O)NC(Cc1cccc(C)c1)C(=O)NC1CCN(C(=O)c2ccc([N+](=O)[O-])cc2)CC1 (centres undefined)	HCMV inh -74.4
CCOc1ccc(N/C=C/C(=O)c2ccccc2)c([N+](=O)[O-])c1	MARV entry inh inconclusive, LASV entry inh 1.1µM
CC1CCN(CCOCCOc2ccc(Cl)cc2Br)CC1	HCV inh 22µM, MARV entry inh inconclusive, LASV entry inh inconclusive
CCc1c(-c2ccccc2)nc2ccccc2c1C(=O)NC(C)c1ccccc1 (centres undefined)	HCMV inh inconclusive (no result: HCV inh, MARV entry inh)
CCCOc1ccc(F)cc1-c1cc(C(=O)Nc2cc(OC)ccc2OC)[nH]n1	HCMV inh -80 (no result: HCV inh, MARV entry inh, LASV entry inh)
CCOC(=O)c1c(-c2ccccc2)oc2cc(CN(C)C)c(O)c(CN(C)C)c12	HCMV inh -105.6, HCV inh 10µM, MARV entry inh inconclusive, LASV entry inh inconclusive (no result: VACV Venus inh, VACV mCherry inh)
CCc1nnc(NC(=O)CSc2nccn2Cc2ccccc2)s1	none (no result: HCV inh, MARV entry inh)
